Our source for the inhibition values is PubChem BioAssay AID1645855 (Buhrlage Lab, Dana-Farber Cancer Institute and Novartis …, 2021).

The campaign covered roughly 47,000 compounds. About 3,100 (6.6%) were called active. This is one part of a sample in which actives are shown more often than they occur. Rule as the data show it: active = inhibition above about 30%; inactive = the rest.

The target of the experiment is Ubiquitin carboxyl-terminal hydrolase 17-like protein 5 (Homo sapiens) (UniProt A8MUK1). Description: blocks human USP17 ubiquitin-rhodamine cleavage (AID 1645855). The conditions noted are these: purified USP17, Ub-rhodamine cleavage fluorescence, 3 h; at 50 µM; active compounds read high.
Sequence of Ubiquitin carboxyl-terminal hydrolase 17-like protein 5 (Homo sapiens) (A8MUK1 whole entry, looked up): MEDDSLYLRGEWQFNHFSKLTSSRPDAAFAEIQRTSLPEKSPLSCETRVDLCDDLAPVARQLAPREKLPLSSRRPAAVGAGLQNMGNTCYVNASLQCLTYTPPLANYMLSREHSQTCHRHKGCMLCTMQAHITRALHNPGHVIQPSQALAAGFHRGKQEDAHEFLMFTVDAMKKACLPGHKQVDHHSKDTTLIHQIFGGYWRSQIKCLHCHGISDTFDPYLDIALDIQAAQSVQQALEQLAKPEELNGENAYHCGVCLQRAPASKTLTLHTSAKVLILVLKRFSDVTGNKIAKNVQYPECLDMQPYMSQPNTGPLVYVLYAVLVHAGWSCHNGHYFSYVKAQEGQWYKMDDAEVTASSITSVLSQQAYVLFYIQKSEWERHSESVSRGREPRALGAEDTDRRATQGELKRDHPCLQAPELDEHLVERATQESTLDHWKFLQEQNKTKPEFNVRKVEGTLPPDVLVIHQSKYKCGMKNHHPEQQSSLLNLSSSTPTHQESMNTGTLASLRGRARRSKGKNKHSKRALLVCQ
A word on the inhibition: it is the relative decrease from the control value, in per cent. In the case of `O=C(COC(=O)c1ccc(F)c(S(=O)(=O)N2CCOCC2)c1)NCc1ccc2c(c1)OCO2`, the inhibition is 16.1% (inactive).
Regarding `CC(C)[C@H](NC(=O)N1CCn2c1nc1ccccc12)C(=O)NCCc1ccccc1`, the inhibition was -12.9% (inactive).
Under `CCCCN(c1ccccc1)S(=O)(=O)c1cccc(C(=O)OCC(=O)NCc2ccc3c(c2)OCO3)c1` stands 38% (active).
Take `O=C1NCCCCC1NS(=O)(=O)c1ccc2c(c1)CCO2` (centres undefined): the inhibition is 2.39% (inactive).
Regarding `COc1ccc(NC(=O)C2=C(C)Nc3ncnn3C2c2cccc(OCc3ccc(F)cc3)c2)c(OC)c1` (centres undefined), the inhibition is 51.9% (active).
For `CCOC(=O)c1c(S(=O)(=O)NCC(=O)Nc2ccc(C)cc2)c(C)n(C)c1C`, the inhibition was -20.2% (inactive).
Turning to `Cc1ccc(-c2cc(=O)[nH]c(NCc3ccccc3)n2)cc1`, the inhibition is -6.42% (inactive).
In the case of `NC(=O)CN1C(=O)CO[C@H]2CN(Cc3ccc(F)c(F)c3)C[C@H]21`, the inhibition was -11.3% (inactive).
In the case of `COc1cc(Cl)ccc1-c1nc(-c2cccc(C(=O)N3CCCC3)c2)no1`, the inhibition was 8.98% (inactive).
In the case of `COc1ccccc1C(=O)Nc1cccn2nc(C3CCC3)nc12`, the inhibition was 2.42% (inactive).
For `CCCNC(=O)c1ccc(Nc2cc(C)nc3nc(-c4cccnc4)nn23)cc1`, the inhibition is 7.85% (inactive).
With `O=c1c2cnc(N3CCOCC3)nc2ccn1CCc1ccccc1`, the inhibition is 71.6% (active).
For `O=C(NCCc1ccc(F)cc1)c1ccc(S(=O)(=O)Nc2ccccc2F)cc1`, the inhibition was 13.4% (inactive).
In the case of `COc1ccc(-c2nc3c(c(=O)c4ccccc4n3C)c(=O)n2CCc2ccc(OC)c(OC)c2)cc1`, the inhibition was 7.74% (inactive).
Next, `O=C(c1cnn(-c2ccc(Cl)cc2)n1)c1cccs1`: 29.5% (inactive); `N#Cc1cccc(NC(=O)COC(=O)c2cc3ccccc3oc2=O)c1`: 3.87% (inactive); `O=C(NCc1ccc2c(c1)OCO2)C1=CCN(Cc2ccccc2)CC1`: -28.1% (inactive).
Turning to `CSc1cccc(NC(=O)CC(=O)Nc2ccc3nc4n(c(=O)c3c2)CCCCC4)c1`, the inhibition was 34.4% (active).
Next, `Cc1nc(C2CCCN2)nc2c1CCC(=O)N2CC1CCCCC1` (centres undefined): 3.63% (inactive).
Take `CN1CC(c2ncn[nH]2)c2cc(C(=O)NCc3ccccc3)ccc21` (centres undefined): the inhibition is -5% (inactive).
Consider `Cc1ccc(NC(=O)NCc2nnnn2-c2ccccc2)cc1C`, for which the inhibition was -3.49% (inactive).
As for `Cc1nc(-c2ccc(C)c(S(=O)(=O)NCC(=O)Nc3cccc(Cl)c3)c2)no1`, the inhibition was -1.55% (inactive).
Consider `CCOc1ccc(C(=O)C[n+]2cc(-c3ccccc3)n3c2CCC3)cc1`, for which the inhibition was 3.07% (inactive).
For the compound `Cc1cc(N)nc2c1c(C)nn2-c1ncc(C(F)(F)F)cc1Cl`, the inhibition is -15.8% (inactive).
